This is a sample that favours compounds with a hit; in the whole collection about 19% have one here.
HT1080 IDH1KD tx – toxicity to HT-1080 IDH1 knockdown cells (counter line); actives 2% (n = 360,000); Potency, µM (doses to about 46.1 µM), hits mostly cytotoxic; AID 686971; HT-1080 IDH1 knockdown viability, ATP luminescence, 48 h
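After a 2 h attachment period, IDH1KD HT-1080 cells took pin-transferred compound for 48 h at 37 °C; ATP-based luminescence after 10 min room-temperature reagent incubation reported viability.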
TDP1 cell CPT – growth inhibition of DT40 Tdp1-/-;hTDP1 cells with camptothecin (screen for TDP1 inhibitors); actives 12% (n = 420,000); AID 686979; chicken DT40 Tdp1-/-;hTDP1 cells + 20 nM CPT, ATP luminescence, 48 h; Potency, µM (top dose mostly 46.2 µM), most hits filed as inhibitors; note: nearly all actives have a fitted effect of over 55% in size
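Chicken DT40 Tdp1-/- cells stably complemented with human TDP1 were seeded at 400 cells/well in medium containing 20 nM camptothecin, exposed to pin-transferred compounds, and grown at 37 °C for at least 48 hr. Viability was read as ATP luminescence.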
HT1080NT lethal – kills 2HG-producing HT-1080-NT fibrosarcoma cells; AID 686970; Potency, µM (titrated, usually from 46.1 µM), hits mostly cytotoxic; actives 1.6% (n = 360,000); HT-1080-NT fibrosarcoma viability, CellTiter-Glo ATP luminescence, 48 h;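 note: NT is the 2HG producing partner of a matched IDH1 knockdown line; nearly all actives have a fitted effect of over 55% in size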
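Viability by CellTiter-Glo luminescence after 48 h compound exposure at 37C of HT-1080-NT cells (750/well, RPMI, 5% FBS). % activity scaled between DMSO wells and medium-only wells, then curve-fitted and categorized by curve class.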
KB-V1 cytotox – kills drug-selected multidrug resistant KB-V1 cells. KB-V1 MDR cells viability, CellTiter-Glo, 72 h. Potency, µM (titrated, usually from 46.1 µM), usual class: cytotoxic. actives 3.4% (n = 400,000); note: nearly all actives have a fitted effect of over 60% in size
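Readout: CellTiter-Glo luminescence, 10 min after addition. Cells: KB-V1 MDR subline, 72 h at 37 degrees C with compound. Analysis: corrected, normalized data fitted to concentration-effect curves.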
DT40 TDP1 no CPT – qHTS for Inhibitors of human tyrosyl-DNA phosphodiesterase 1 (TDP1): qHTS in cells in absence of CPT | DT40 Tdp1-/- hTDP1 cells, no CPT, ATP luminescence, 48 h | Potency, µM (titrated, usually from 46.2 µM), hits mostly inhibitors | actives 15% (n = 420,000) | AID 686978, 2013; note: nearly all actives have a fitted effect of over 55% in size
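Readout: luminescence from CellTiter-Glo after 30 min in the dark at RT. Cells: DT40 Tdp1-/- with stable hTDP1, 400/well. Exposure: compounds alone, ≥48 hr, 37 °C.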
KB-3-1 cytotox – KB-3-1 parental cell cytotoxicity; KB-3-1 viability, CellTiter-Glo ATP luminescence, 72 h; Potency, µM (top dose mostly 46.1 µM), actives largely listed as cytotoxic; actives 1.4% (n = 400,000); AID 1347075; note: nearly all actives have a fitted effect of over 60% in size
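Parental KB-3-1 viability, qHTS format: 72 h compound exposure, 37 °C; CellTiter-Glo; media-only wells and DMSO plates as controls; concentration-effect fits on corrected data.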
Numbers stand for hits; n = inactive; u = inconclusive; x = not tested or not shown. Calls come from the whole dose curve; as a rule, active = well fitted curve in the direction sought with a large enough effect; inconclusive = small, poorly fitted or top-dose-only effect, or another doubt; inactive = no such curve, though single readings can be large; an effect the other way counts as inactive or inconclusive.

SMILES	HT1080 IDH1KD tx	TDP1 cell CPT	HT1080NT lethal	KB-V1 cytotox	DT40 TDP1 no CPT	KB-3-1 cytotox
COc1ccc(C(=O)O)cc1S(=O)(=O)NCc1ccncc1	n	n	n	u	n	n
Cc1ccc(NC(=O)CN2C(=O)C3(SCC(=O)N3c3ccc(F)c(F)c3)c3ccccc32)c(C)c1 (configuration not stated)	x	u	x	n	u	n
O=C(C(=O)N1CCN(C(=O)OCc2ccccc2)CC1)c1cccnc1	n	n	n	u	n	n
Cc1ccc(C)c(-c2csc(NC(=O)C3=COCCO3)n2)c1	n	21µM	n	n	16µM	n
CC(C)n1c(SCC(=O)Nc2ccc(F)cc2)nc2c(oc3ccccc32)c1=O	x	u	x	n	u	n
Cc1c(NC(=O)Nc2cccs2)cccc1[N+](=O)[O-]	n	u	n	n	u	n
COc1ccccc1NC(=O)NNC(=O)c1ccc2c(c1)NC(=O)C(C)(C)O2	u	23µM	u	n	u	u
CCCN(CCC)C(=O)Cn1c(=O)n(-c2ccc(Cl)c(Cl)c2)c(=O)c2c(C)c(C(=O)N(C)C)sc21	x	n	x	x	n	x
CCOCCOc1nc2c(c(=O)n(C)c(=O)n2C)n1CCc1ccccc1	n	18.4µM	n	u	20.6µM	n
N#CCCSc1ncnc2c1oc1ccccc12	u	n	n	12µM	n	u
C=CCNCC(=O)N1N=C(c2ccc3ccccc3c2)CC1c1ccc(OC)cc1 (configuration not stated)	23.1µM	8.2µM	23.1µM	n	13µM	n
O=C(c1cccc(F)c1F)N1CCOc2ccc(CN3CCN(Cc4ccccn4)CC3)cc2C1	x	n	x	x	n	x
O=C(Nc1ccon1)c1ccc(OC2CCCC2)cc1	n	n	n	18.4µM	u	n
CN1CCC(Oc2ccccc2Sc2ccc(C(F)(F)F)cc2)CC1	n	u	n	n	u	n
CCC(C(=O)Nc1ccc(C)c(C)c1)n1c(=O)c(C(F)(F)F)nc2ccccc21 (configuration not stated)	x	u	x	n	u	n
Cc1ccc2nc(COc3ccccc3NC(=O)C(C)(C)C)cc(=O)n2c1	x	u	x	n	u	n
C=CCOc1nc2c(c(=O)n(C)c(=O)n2C)n1Cc1c(Cl)cccc1Cl	n	u	n	u	20.6µM	n
COc1ccc2c(c1)CCC1(C)CC(=O)C(Br)=C21 (configuration not stated)	n	n	n	6.5µM	u	u
Cc1cc(C)n2c(SCc3ccc(Cl)cc3Cl)nnc2n1	u	u	u	u	18µM	n
CCOC(=O)c1cc(OC)c2cccc(CN3CCC(C)(C(=O)NCCOC)C3)c2c1 (configuration not stated)	n	u	n	n	u	n
Fc1ccccc1C1c2cccn2CCN1C(=S)Nc1ccc(Br)cc1 (configuration not stated)	u	20.6µM	n	n	u	u
CCOc1cc(C(=O)N2CCC(c3ccncc3)CC2)cc(OCC)c1OCC	x	n	x	n	n	n
COc1cc(C(=O)NCC(=O)N/N=C(/C)c2ccc3c(c2)CCCC3)cc(OC)c1OC	n	n	n	n	u	n
CCCc1cc2c(=O)c(-c3ccc4c(c3)OCCO4)coc2cc1OS(C)(=O)=O	n	u	n	10µM	u	u
CN(C(=S)Nc1ccc(Oc2ccccc2)cc1)C1CCCCC1	u	u	n	n	26µM	n
Cc1cccc(-c2noc(CCC(=O)NC3CCCCC3)n2)c1	n	u	n	n	n	n
Cn1nc(C(=O)Nc2cccc(S(=O)(=O)N3CCCCC3)c2)c2ccccc2c1=O	n	u	n	n	u	u
N#CC1=C(N)Oc2cc(N)ccc2C1C1CCCCC1 (configuration not stated)	8.2µM	u	21µM	u	21µM	5.8µM
CCc1nnc(NC(=O)C2CCCN(C(=O)c3ccc(Cl)cc3)C2)s1 (configuration not stated)	n	u	n	n	u	n
O=C(O)c1ccccc1C(=O)N1CC=C(c2ccccc2)CC1	n	u	n	n	25.9µM	n

Source: PubChem (National Center for Advancing Translational Sciences (NCATS))
